Measurements from PubChem BioAssay.

Test: probe aShh binding to arrayed compounds – biochemical, biotinylated probe, 635/667 nm fluorescence, primary screen (AID 1114);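 note: probe is biotin-labelled aShh protein from a stem cell growth factor screen; measures binding of labelled protein to compounds printed on the slide; score merges feature fluorescence at 667 nm with signal-to-noise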
Details: small-molecule microarray, higher = more signal

Row | Structure (SMILES) | composite z-score
1 | COc1cc(NN2C(C(O)c3ccc(I)cc3)C=CC3C(=O)N(c4ccccc4)C(=O)C32)cc(OC)c1OC (stereo not drawn) | 0.213
2 | Cc1ccc([C@H]2C(C(=O)O)=C[C@@H](C(C)(C)C)N2S(=O)(=O)c2ccc(C)cc2)cc1 | 0.348
3 | CC(C)OC(=O)CC(=O)CC(O)c1ccc([N+](=O)[O-])cc1 (stereo not drawn) | 0.163
4 | NC(=O)N1C(=O)C2C(C1=O)C1C=C(CCCO)C2C(C2CC2)N1Cc1cccc(OC(F)(F)F)c1 (stereo not drawn) | -0.138
5 | CC(CO)N1C(=O)[C@@H]2[C@H]3C(=O)OCC=C[C@H]3OC23C=CCN(c2ccc(Cl)cc2)C(=O)[C@@H]13 (stereo partly drawn) | 1.71
6 | NC(=O)[C@@H]1[C@H]2C(=O)O[C@H](c3ccccc3)[C@H](c3ccccc3)N2[C@H](c2ccc(OCCO)cc2)[C@@]12C(=O)Nc1ccc(C#CCCO)cc12 | 0.166
7 | CCOC(=O)C[C@H]1[C@H](OC(=O)c2ccc(C(=O)c3ccccc3)cc2)[C@@H](NC(=O)CC(C)C)c2cc(OCCCO)ccc2N1C(=O)Cc1ccc(OC)cc1 | -0.238
8 | COCCCNC(=O)[C@@]1(c2ccc([N+](=O)[O-])cc2)CC(=O)N(CC23CC4CC(CC(C4)C2)C3)[C@@H]1c1ccc(CO)cc1I | 0.337
9 | C=C(/C(=C/C[C@@H](OC(C)=O)c1ccc(CO)o1)c1cc(C(=O)OC)ccc1OC)C(C)C | 0.216

Test: probe aNog binding to arrayed compounds – biochemical, biotinylated probe, 635/667 nm fluorescence, primary screen (AID 1115);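 note: probe is biotinylated aNog protein used at 0.15 µg/mL for 1 h at 4 C; z-score combines 667 nm fluorescence of each spot with its signal to noise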
Details: small-molecule microarray, higher = more signal

Row | Structure (SMILES) | composite z-score
10 | Cc1nc2cc(Br)ccc2c(=O)n1Cc1cccc(O)c1 | 0.761
11 | C=C[C@@H](C)[C@H](O)c1ccc(OCCO)cc1 | -0.446
12 | C=CCN1C(=O)[C@]2(O[C@H](CCO)[C@@H]([Si](C)(C)c3ccc(OC)cc3)[C@@H]2C)c2cc(NC(=O)c3ccc(OC)cc3)ccc21 | -0.0184
13 | CCOC(=O)C[C@H]1[C@H](OC(=O)c2cc3ccccc3oc2=O)[C@@H](NC(=O)c2ccc3ccccc3c2)c2cc(OCCCO)ccc2N1C(=O)Cc1ccc(OC)cc1 | -0.0047
14 | COc1ccc(C#Cc2ccc3c(c2)[C@]2(C(=O)N3)[C@H](c3ccc(OCCO)cc3)N3[C@H](c4ccccc4)[C@H](c4ccccc4)OC(=O)[C@H]3[C@@H]2C(=O)N2CCc3cc(OC)c(OC)cc3C2)cc1 | -0.155
15 | COC(=O)c1c2oc(c1C(=O)OC)C(=O)N1CCC[C@H]1Cn1nncc1CN(Cc1ccccc1)C(=O)N[C@H](CO)CC2 | -0.296
16 | COC(=O)C(CC#Cc1ccc2c(c1)[C@]1(C(=O)N2)[C@H](c2ccc(O)cc2)N2[C@H](c3ccccc3)[C@H](c3ccccc3)OC(=O)[C@H]2[C@@H]1C(=O)N1CCCCCCC1)C(=O)OC | 2.58
17 | C=C[C@H](C)[C@H](OC(=O)Nc1ccc(OC)cc1)c1ccc(OCCO)cc1 | -0.142
18 | [N-]=[N+]=NC[C@H](Cc1ccccc1)NC(=O)c1ccccc1 | -0.293
19 | COc1ccc([Si](C)(C)[C@H]2[C@H](CC(=O)N3Cc4ccccc4C[C@H]3CO)O[C@@]3(C(=O)N(Cc4ccc(N5C(=O)c6cccc7cccc5c67)cc4)c4ccccc43)[C@@H]2C)cc1 | -0.49
20 | COc1ccc([Si](C)(C)[C@H]2[C@H](CC(=O)N3CCC[C@H]3CO)O[C@@]3(C(=O)N(Cc4ccc(N5CCC5=O)cc4)c4ccccc43)[C@@H]2C)cc1 | -0.484
21 | C=CCNC(=O)[C@H]1[C@@H]2C(=O)O[C@@H](c3ccccc3)[C@@H](c3ccccc3)N2[C@@H](c2ccc(OCCO)cc2)[C@]12C(=O)Nc1ccc(C#CCNC(N)=O)cc12 | 0.85
22 | C=CCC(OC(C)=O)[C@@H]1[C@@H](N(Cc2cccc3ccccc23)C(=O)Cc2ccc(F)cc2)c2cc(OCCCO)ccc2N1C(=O)c1ccc(-c2ccccc2)cc1 (stereo partly drawn) | 0.0812
23 | CC1CC/C=C\[C@H]2OC34C=CCN(CCN5CCOCC5)C(=O)[C@H]3N(C(C)CO)C(=O)[C@@H]4C2C(=O)O1 (stereo partly drawn) | -0.373
24 | C=CCN1C(=O)[C@]2(O[C@H](CCO)[C@@H]([Si](C)(C)c3ccc(OC)cc3)[C@@H]2C)c2cc(N3C(=O)COc4ccccc43)ccc21 | 0.0599
25 | CN(C)C(=O)[C@]1(CCS(=O)(=O)c2ccccc2)N=C(c2ccc(OCCCO)cc2)O[C@@H]1c1ccccc1 | -0.565
26 | Cc1ccccc1C(O)C1C=CC2C(=O)NC(=O)C2N1Nc1ccc(Cl)cc1Cl (stereo not drawn) | 0.879
27 | O=C1c2ccccc2[C@](Cc2ccccc2I)(C(=O)NC2CC2)[C@H](c2ccc(CO)cc2)N1Cc1ccccc1C(F)(F)F | -0.484
28 | Cc1ccc(C(C)CC(O)C2C=CC3C(=O)N(c4ccccc4)C(=O)C3N2Nc2ccc(C#N)cc2)o1 (stereo not drawn) | 0.526
